Reference: PubChem BioAssay (EPA / NIEHS)
Active and inactive are the calls of the source. Rule for the calls: active = hit-call score of the fitted dose curve at least 0.9, where 1 is the maximum; inactive = score below 0.9.

Legend:
[1] = ATG_CRE_CIS: Attagene CIS-FACTORIAL HepG2 Assay for human cAMP Responsive Element (CRE) binding protein 3 (AID 2282926); settings: HepG2 CRE cis-reporter, Attagene multiplexed mRNA; actives raise or lower the signal
How it was run: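 Transfected HepG2 were treated for 24 hours, then RNA was extracted and reporter cDNA amplified with sequence-specific primers. Labelled fragments were separated by capillary electrophoresis, and the CRE signal was fitted bidirectionally with DMSO as baseline.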

[2] = molecular target: CCAAT/enhancer-binding protein beta (Homo sapiens) (UniProt P17676); experiment: ATG_C_EBP_CIS: Attagene CIS-FACTORIAL HepG2 Assay for human CCAAT/Enhancer Binding Protein (C/EBP) beta (AID 2282927); settings: HepG2 Attagene cis-factorial transcription factor reporter; actives raise or lower the signal
How it was run: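 Endogenous C/EBPb-driven reporter transcripts measured in transfected human HepG2 cells at 24 h via RT-PCR and capillary electrophoresis of labelled fragments. Activity fitted in both directions relative to DMSO baseline.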

[3] = ATG_CMV_CIS: Attagene CIS-FACTORIAL HepG2 Assay for human CMV (Internal Marker) (AID 2282928); settings: HepG2 CMV promoter reporter, transcription factor profiling; actives raise or lower the signal;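 note: endpoint acts as a background internal control marker rather than a target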
How it was run: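 After transient transfection of HepG2 with reporter transcription units driven by cis-regulatory promoters, cells receive test chemical for 24 h. Labeled reporter amplicons, digested with HpaI, are sized and quantified by capillary electrophoresis against DMSO.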

[4] = ATG_DR4_LXR_CIS: Attagene CIS-FACTORIAL HepG2 Assay for human Liver X Receptor (LXR), DR4 submotif (AID 2282929); settings: HepG2 Attagene DR4 cis-reporter, mRNA transcription; actives raise or lower the signal
How it was run: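 The endpoint is DR4-element-driven reporter transcripts after 24 h chemical exposure of transfected HepG2 cells. These were measured via RT-PCR and capillary electrophoresis, and gain or loss of signal was fitted relative to DMSO controls.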

[5] = molecular target: Aryl hydrocarbon receptor (Homo sapiens) (UniProt P35869); experiment: ATG_Ahr_CIS: Attagene CIS-FACTORIAL HepG2 Assay for human Aryl Hydrocarbon Receptor (Ahr) (AID 2282930); settings: HepG2 AhR cis-factorial reporter transcription; actives raise or lower the signal
How it was run: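 Reporter mRNA levels, quantified by RT-PCR and fluorescent capillary electrophoresis, reflect endogenous AhR transcriptional activity in HepG2 cells carrying transfected cis-promoter reporter constructs. Readout at 24 h post-dose; gain or loss fitted against DMSO baseline.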

[6] = ATG_AP_1_CIS: Attagene CIS-FACTORIAL HepG2 Assay for human Activator Protein 1 (AP-1) (AID 2282931); settings: HepG2 Attagene cis-factorial AP-1 reporter mRNA; actives raise or lower the signal
How it was run: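 Readout is reporter transcript level from endogenous transcription factor activity, quantified by RT-PCR with fluorescent primer extension and capillary electrophoresis. Transiently transfected HepG2 cells, 24 h exposure. Curves fitted both directions versus DMSO.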

[7] = ATG_AP_2_CIS: Attagene CIS-FACTORIAL HepG2 Assay for human Activator Protein 2 (AP-2) (AID 2282932); settings: HepG2 AP-2 cis-reporter, Attagene transcription factor profiling; actives raise or lower the signal
How it was run: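 HepG2, transient MRTU transfection, cis-regulated reporters; 24 h compound exposure; RNA isolated, RT-PCR, 6-FAM labelling, HpaI digest, CE fluorescence. DMSO = negative control/baseline, bidirectional fit.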

[8] = ATG_BRE_CIS: Attagene CIS-FACTORIAL HepG2 Assay for human Bone Morphogenetic Protein (BMP) Response Element (BRE) (AID 2282933); settings: HepG2 BMP response element reporter, Attagene transcription factor profiling; actives raise or lower the signal
How it was run: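 A HepG2 multiplex reporter system measured inducible reporter mRNA 24 h post-dosing. Detection: RT-PCR, 6-FAM primer extension, HpaI digestion, capillary electrophoresis. Activity fitted bidirectionally relative to DMSO.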

[9] = molecular target: Retinoic acid receptor alpha (Homo sapiens) (UniProt P10276); experiment: ATG_DR5_RAR_CIS: Attagene CIS-FACTORIAL HepG2 Assay for human Retinoic Acid Receptor Alpha (RARE), DR5 submotif (AID 2282934); settings: HepG2 Attagene cis-factorial RARE DR5 reporter, mRNA; actives raise or lower the signal
How it was run: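 Reporter transcripts from a DR5-regulated unit, measured via RT-PCR plus capillary electrophoresis, reflect endogenous RAR activity in transiently transfected human HepG2 liver cells. Exposure lasted 24 h; gain or loss of signal scored against DMSO.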

[10] = molecular target: Transcription factor E2F1 (Homo sapiens) (UniProt Q01094); experiment: ATG_E2F_CIS: Attagene CIS-FACTORIAL HepG2 Assay for human E2F Transcription Factor 1 (AID 2282935); settings: HepG2 Attagene cis-reporter, E2F reporter RNA transcripts; actives raise or lower the signal
How it was run: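 Cis-element reporter mRNA induction in transiently transfected HepG2, 24 h exposure. Activity fitted in both directions relative to DMSO negative control.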

[11] = ATG_E_Box_CIS: Attagene CIS-FACTORIAL HepG2 Assay for human Enhancer Box (E-box) (AID 2282936); settings: HepG2 E-box cis-reporter transcription, actives raise or lower the signal
How it was run: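 Cells: HepG2 (human liver), transient MRTU transfection. Exposure 24 h. RNA → oligo(dT) RT → PCR → 6-FAM label → HpaI → CE. Activity fitted both directions relative to DMSO.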

[12] = ATG_M_61_CIS: Attagene CIS-FACTORIAL HepG2 Assay for M61 Transcription Factor (Internal Marker) (AID 2282937); settings: HepG2 Attagene CIS-FACTORIAL M61 internal marker reporter; actives raise or lower the signal
How it was run: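 Readout is reporter mRNA by RT-PCR, fluorescent primer extension and capillary electrophoresis, with gain or loss fitted relative to DMSO. Transfected HepG2 cells carrying endogenous-TF-driven cis reporters were exposed to chemicals for 24 hours.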

[13] = ATG_EGR_CIS: Attagene CIS-FACTORIAL HepG2 Assay for human Early Growth Response 1 (EGR1) (AID 2282938); settings: HepG2 Attagene CIS-FACTORIAL EGR reporter mRNA; actives raise or lower the signal
How it was run: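 After 24 h compound exposure, RNA from reporter-transfected HepG2 cells was reverse-transcribed, PCR-amplified, fluorescently labelled and resolved by capillary electrophoresis. EGR1 reporter transcript changes, up or down, were fitted against DMSO, reflecting endogenous transcription-factor activity.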

[14] = ATG_M_19_CIS: Attagene CIS-FACTORIAL HepG2 Assay for M19 Transcription Factor (Internal Marker) (AID 2282939); settings: HepG2 Attagene CIS-FACTORIAL M19 internal marker reporter; actives raise or lower the signal
How it was run: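 Chemical-treated HepG2 (24 h) with MRTU constructs; reporter transcripts detected by fluorescent RT-PCR fragment analysis on capillary electrophoresis. Internal background marker, DMSO as baseline.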

[15] = ATG_Ets_CIS: Attagene CIS-FACTORIAL HepG2 Assay for human Erythroblast Transformation Specific (ETS) (AID 2282941); settings: HepG2 ETS cis-reporter transcription, actives raise or lower the signal
How it was run: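 Human HepG2 hepatoma cells were transiently transfected with promoter-driven reporter constructs and treated for 24 hours. Reporter transcripts were quantified by RT-PCR with fluorescent primer extension; bidirectional curve fitting used DMSO as reference.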

[16] = molecular target: Hepatocyte nuclear factor 3-beta (Homo sapiens) (UniProt Q9Y261); experiment: ATG_FoxA2_CIS: Attagene CIS-FACTORIAL HepG2 Assay for human Forkhead box A2 (FOXA2) (AID 2282942); settings: HepG2 cis-reporter transcription factor activity, 24 h; actives raise or lower the signal
How it was run: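 Endogenous transcription factor activity is captured via cis-element-driven reporter transcripts in transfected HepG2. Total RNA taken at 24 h post-dosing; labelled RT-PCR products resolved by capillary electrophoresis. Gain or loss fitted versus DMSO.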

[17] = ATG_FoxO_CIS: Attagene CIS-FACTORIAL HepG2 Assay for human Forkhead box O (FoxO) (AID 2282943); settings: HepG2 Attagene cis-reporter, FoxO element, mRNA; actives raise or lower the signal
How it was run: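 Endogenous transcription factor activity read from multiplexed cis-promoter reporter transcripts in transiently transfected HepG2, 24 h after dosing. Reporter RNA measured via RT-PCR plus capillary electrophoresis of FAM-labeled products; gain or loss relative to DMSO.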

[18] = ATG_GATA_CIS: Attagene CIS-FACTORIAL HepG2 Assay for human GATA Binding Protein (AID 2282944); settings: HepG2 GATA cis-element reporter, Attagene multiplex mRNA; actives raise or lower the signal
How it was run: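 Transfected cis-reporter HepG2 cells were treated with chemicals for 24 hours. Total RNA was then converted to cDNA, amplified with reporter-specific primers and analysed by fluorescent capillary electrophoresis, using DMSO-treated wells as baseline.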

[19] = ATG_GLI_CIS: Attagene CIS-FACTORIAL HepG2 Assay for human Zinc Finger Protein GLI1 (AID 2282945); settings: HepG2, Attagene cis-factorial reporter mRNA, GLI element; actives raise or lower the signal
How it was run: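 Bidirectional curve fits relative to DMSO, using reporter mRNA levels from RT-PCR plus capillary electrophoresis. Cells were HepG2 transiently carrying cis-regulated reporter constructs, harvested 24 h after dosing.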

Measured: AC50

Chain of Aryl hydrocarbon receptor (Homo sapiens) (P35869 whole entry, looked up): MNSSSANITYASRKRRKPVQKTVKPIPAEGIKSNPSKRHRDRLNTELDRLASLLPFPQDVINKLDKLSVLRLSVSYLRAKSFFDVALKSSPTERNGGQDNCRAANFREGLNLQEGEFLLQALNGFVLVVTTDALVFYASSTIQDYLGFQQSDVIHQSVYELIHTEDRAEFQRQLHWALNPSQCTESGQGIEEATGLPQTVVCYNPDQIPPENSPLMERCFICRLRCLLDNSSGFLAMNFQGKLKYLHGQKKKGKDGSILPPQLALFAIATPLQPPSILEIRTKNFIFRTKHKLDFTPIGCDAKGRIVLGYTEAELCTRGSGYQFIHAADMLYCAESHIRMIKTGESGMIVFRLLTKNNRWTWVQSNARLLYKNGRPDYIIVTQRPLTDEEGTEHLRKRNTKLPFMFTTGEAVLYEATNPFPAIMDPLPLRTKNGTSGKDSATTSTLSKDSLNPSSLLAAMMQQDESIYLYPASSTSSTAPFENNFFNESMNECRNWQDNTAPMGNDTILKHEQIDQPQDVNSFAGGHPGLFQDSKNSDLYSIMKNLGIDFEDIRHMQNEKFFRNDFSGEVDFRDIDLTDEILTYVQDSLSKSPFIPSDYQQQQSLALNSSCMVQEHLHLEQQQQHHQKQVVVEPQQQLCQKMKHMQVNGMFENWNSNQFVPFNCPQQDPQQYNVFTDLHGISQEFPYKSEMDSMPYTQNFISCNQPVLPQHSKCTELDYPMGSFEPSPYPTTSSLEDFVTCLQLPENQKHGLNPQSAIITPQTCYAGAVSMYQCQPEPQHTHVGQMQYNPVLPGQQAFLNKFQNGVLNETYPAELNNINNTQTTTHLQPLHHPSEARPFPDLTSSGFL
Chain of Hepatocyte nuclear factor 3-beta (Homo sapiens) (Q9Y261 whole entry, looked up): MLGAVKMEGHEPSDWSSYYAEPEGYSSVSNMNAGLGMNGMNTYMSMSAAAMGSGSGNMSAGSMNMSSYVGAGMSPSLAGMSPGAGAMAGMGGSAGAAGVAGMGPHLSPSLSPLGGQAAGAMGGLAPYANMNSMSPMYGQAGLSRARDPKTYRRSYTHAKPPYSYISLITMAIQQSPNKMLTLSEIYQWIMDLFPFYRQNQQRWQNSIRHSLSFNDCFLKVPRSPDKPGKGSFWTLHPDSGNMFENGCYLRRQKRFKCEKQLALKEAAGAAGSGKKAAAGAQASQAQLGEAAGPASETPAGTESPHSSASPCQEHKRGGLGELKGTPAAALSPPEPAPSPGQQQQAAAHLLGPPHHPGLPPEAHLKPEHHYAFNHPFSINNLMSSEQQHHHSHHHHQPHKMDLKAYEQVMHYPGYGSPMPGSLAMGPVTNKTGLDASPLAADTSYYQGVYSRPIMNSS
Chain of Retinoic acid receptor alpha (Homo sapiens) (P10276 whole entry, looked up): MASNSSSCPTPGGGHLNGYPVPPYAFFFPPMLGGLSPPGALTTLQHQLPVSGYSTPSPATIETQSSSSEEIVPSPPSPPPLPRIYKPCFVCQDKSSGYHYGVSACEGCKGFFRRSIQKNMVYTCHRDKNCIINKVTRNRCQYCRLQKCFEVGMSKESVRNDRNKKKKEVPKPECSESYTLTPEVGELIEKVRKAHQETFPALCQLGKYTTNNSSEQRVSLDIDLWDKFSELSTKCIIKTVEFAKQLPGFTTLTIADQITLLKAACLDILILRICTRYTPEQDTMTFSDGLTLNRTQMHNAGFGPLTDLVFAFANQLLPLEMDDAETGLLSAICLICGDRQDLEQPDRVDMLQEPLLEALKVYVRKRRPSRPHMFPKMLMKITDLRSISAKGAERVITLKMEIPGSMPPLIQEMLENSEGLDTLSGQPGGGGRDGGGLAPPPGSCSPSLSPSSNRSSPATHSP
Chain of CCAAT/enhancer-binding protein beta (Homo sapiens) (P17676 whole entry, looked up, the tested form may be a part): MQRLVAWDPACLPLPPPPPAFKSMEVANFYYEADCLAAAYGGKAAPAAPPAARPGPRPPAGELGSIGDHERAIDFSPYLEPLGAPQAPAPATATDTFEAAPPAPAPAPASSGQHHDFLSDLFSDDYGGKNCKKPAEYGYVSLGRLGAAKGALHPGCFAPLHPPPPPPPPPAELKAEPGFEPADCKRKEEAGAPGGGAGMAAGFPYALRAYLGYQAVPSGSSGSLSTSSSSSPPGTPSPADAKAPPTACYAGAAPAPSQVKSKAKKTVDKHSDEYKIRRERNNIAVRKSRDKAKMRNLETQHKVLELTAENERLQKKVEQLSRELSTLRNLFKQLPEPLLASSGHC
Chain of Transcription factor E2F1 (Homo sapiens) (Q01094 whole entry, looked up): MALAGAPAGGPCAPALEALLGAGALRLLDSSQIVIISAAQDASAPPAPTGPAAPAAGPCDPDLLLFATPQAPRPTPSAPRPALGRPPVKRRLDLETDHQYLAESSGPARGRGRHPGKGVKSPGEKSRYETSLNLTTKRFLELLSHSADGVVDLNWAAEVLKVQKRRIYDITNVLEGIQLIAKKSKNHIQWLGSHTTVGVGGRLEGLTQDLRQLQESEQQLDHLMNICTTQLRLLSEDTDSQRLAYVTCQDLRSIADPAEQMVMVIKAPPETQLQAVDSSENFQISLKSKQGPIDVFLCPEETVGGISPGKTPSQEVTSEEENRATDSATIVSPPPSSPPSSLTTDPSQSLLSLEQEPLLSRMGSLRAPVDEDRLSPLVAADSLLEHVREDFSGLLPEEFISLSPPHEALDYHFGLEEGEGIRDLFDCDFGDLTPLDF

CCOc1ccc(NC(=O)CC(C)O)cc1 (stereo unspecified)
inactive: all assays above

CN(C)c1cccc(O)c1
active: [5] 7.57 µM
inactive: all other assays above

COc1cc(C(C)C)ccc1C
inactive: all assays above

CC(C)(C)c1ccc(C(=O)O)cc1
inactive: all assays above

N[C@@H](Cc1cc(I)c(Oc2cc(I)c(O)c(I)c2)c(I)c1)C(=O)O
active: [5] 3.62 µM
inactive: all other assays above

O=C(O)c1ccc(O)cc1
inactive: all assays above

CC1(C)O[C@@H]2C[C@H]3[C@@H]4CCC5=CC(=O)C=C[C@]5(C)[C@@]4(F)[C@@H](O)C[C@]3(C)[C@]2(C(=O)CO)O1
active: [5] 0.082 µM
inactive: all other assays above

C=C(CC(=O)O)C(=O)O
inactive: all assays above

CC(C)=CCCC(C)CCOC=O (stereo unspecified)
inactive: all assays above

COC(C)(C)CCO
inactive: all assays above

CC=CC=CCOC(=O)C(C)C
active: [4] 130 µM | [6] 100 µM
inactive: all other assays above

OCc1ccc(Cl)cc1Cl
inactive: all assays above

COCCOCCOCCO
inactive: all assays above

C=CCN(CC=C)CC=C
inactive: all assays above
